Measurements as given in publication PMC4552634, “A New Set of Chemical Starting Points with Plasmodium falciparum Transmission-Blocking Potential for Antimalarial Drug Discovery” (PLoS ONE, 2015).
The whole screen tested about 13,000 compounds, of which about 3,200 (25%) showed an effect of 50% or more. The list shows a part of the results.

The molecules below were run on P. falciparum stage V gametocytes. Settings: 48 h, 5 µM; inhibitor.
Set-up: BacTiter-Glo ATP luminescence viability of purified stage V gametocytes in 384-well plates, per cent inhibition versus DMSO
With `Cc1ccc(C(C)C)c(Oc2ccc3nc(N)nc(N)c3c2)c1` [TCMDC-135559] the “% Inhibition” value was -10.97%. With `Nc1ncc(-c2ccc(Cl)c(Cl)c2)c(N)n1` [TCMDC-138994] the “% Inhibition” value was 6.577%. For `CCC(C(=O)Nc1ccccc1)n1nc(-c2ccc(C)c(S(=O)(=O)N3CCCCC3)c2)ccc1=O` (stereo not shown) [TCMDC-124712], the “% Inhibition” value was -71.76%. For `Cc1cc(N2CCCC2)nc(Nc2ccc(NC(=O)C(C)Oc3ccccc3)cc2)n1` (stereo not shown) [TCMDC-124968], the “% Inhibition” value was 18.82%. For `O=C(Nc1cccc(-c2ccc(-c3nc4ccc(C(F)(F)F)cc4[nH]3)cc2)c1)Nc1ccc(Cl)c(Cl)c1` [TCMDC-133274], the “% Inhibition” value was -18.31%. `O=C(NCCCCCN1CCCN(C(=O)Nc2ccc(F)c(C(F)(F)F)c2)CC1)C1CC1c1ccc(Cl)c(Cl)c1` (stereo not drawn) [TCMDC-136254] was tested, and the “% Inhibition” value was 10.75%. `CC(C)C(NC(=O)c1c(F)cccc1F)C(=O)Nc1ccc(Cc2nc3ccccc3s2)cc1` (stereo not shown) [TCMDC-125462] was tested, and the “% Inhibition” value was -3.098%. `NC(=O)c1ccccc1OCC(=O)Nc1cccc(-c2ccc(-c3nc4ccccc4[nH]3)cc2)c1` [TCMDC-132128] was tested, and the “% Inhibition” value was 7.419%. In the case of `Cn1c(=O)c2nc(-c3ccc(Cl)cc3)nnc2n(CCCC#N)c1=O` [TCMDC-138537], the “% Inhibition” value is reported as 18.59%. With `O=C(NOCCCCOc1ccc(Cl)c(Cl)c1)c1ccccc1` [TCMDC-131761] the “% Inhibition” value was -3.28%. With `CCCCCCCN1CC[C@@H](CCCc2ccnc3ccc(OCC4CCCNC4)cc23)[C@@H](CC)C1` (stereo partly drawn) [TCMDC-139816] the “% Inhibition” value was 113%. For `COc1ccc2ncc(F)c(CCN3CCC(NCc4cc(F)c5c(c4)OCCO5)CC3)c2n1` [TCMDC-135849], the “% Inhibition” value was 84.79%. In the case of `CNCc1cccc(-c2ccc3ccnc(N)c3c2)c1` [TCMDC-136794], the “% Inhibition” value is reported as 70.03%. For `C/C(=C\C(=O)NC1CC1)c1ccccc1OCc1ccccc1` [TCMDC-137859], the “% Inhibition” value was -0.1612%. For `CCCN(Cc1nnc(-c2ccco2)o1)C(=O)C1CCN(c2ncc(C(F)(F)F)cc2Cl)CC1` [TCMDC-125335], the “% Inhibition” value was -10.32%. `Cc1c(Cn2nc(Cl)c(N3CCNCC3)cc2=O)cccc1NC(=O)Nc1ccc(-c2ccccc2)cc1` [TCMDC-141699] was tested, and the “% Inhibition” value was 65.88%. `COc1ccccc1CCNc1nc(C)cc(N[C@@H](Cc2ccccc2)C(=O)NCCCOC(C)C)n1` [TCMDC-134861] was tested, and the “% Inhibition” value was 55.12%. For `NC(N)=Nc1ccc(OCCCCCOc2ccc(N=C(N)N)cc2)cc1` [TCMDC-137482], the “% Inhibition” value was 39.96%. For `CC(C)NC(=O)c1cccc(-c2cccc(OCCN3CCSCC3c3ccccc3)c2)c1` (stereo not shown) [TCMDC-134384], the “% Inhibition” value was 34.28%. In the case of `CC1(C)N=C(N)N=C(N)N1OCCCNC(=O)c1ccc([N+](=O)[O-])cc1` [TCMDC-131666], the “% Inhibition” value is reported as 6.997%. In the case of `COc1ccc(CNCc2ccccc2)cc1-c1ccc(S(=O)(=O)NCCN2CCCC2)s1` [TCMDC-132257], the “% Inhibition” value is reported as 102.1%. For `COC(=O)c1sc2ccccc2c1NC(=O)c1ccc(C)c(C)c1` [TCMDC-125650], the “% Inhibition” value was 21.99%. With `O=C(NC1CCN(c2ccnc3ccccc23)C1)c1cccc(C(F)(F)F)c1` (stereo not shown) [TCMDC-133580] the “% Inhibition” value was -5.668%. In the case of `O=C(Nc1cccc(Oc2ccccc2)c1)N[C@H]1CCN(Cc2ccc(OCCCN3CCCCC3)cc2)C1` [TCMDC-141785], the “% Inhibition” value is reported as 106.3%. In the case of `CCCCCCc1cc2cc(-c3csc(C=Cc4ccccc4)n3)c(=O)oc2cc1O` [TCMDC-125662], the “% Inhibition” value is reported as -11.21%. For `O=C(Nc1cc(Cl)ccc1Cl)N[C@H]1CCN(CCCCCNC(=O)C2CC2c2ccc(Cl)c(Cl)c2)C1` (stereo partly drawn) [TCMDC-136265], the “% Inhibition” value was 55.1%. `CN1CCN(Cc2cccc(-c3ccc4c(Nc5cc(O)c(Cl)cc5F)ccnc4c3)c2)CC1` [TCMDC-138430] was tested, and the “% Inhibition” value was 33.23%. In the case of `O=c1[nH]nc(-c2ccc(N3CCCC3)c([N+](=O)[O-])c2)c2ccccc12` [TCMDC-123666], the “% Inhibition” value is reported as 91.56%. In the case of `COc1c(CCNCCCCNCCc2cc(Cl)c3ccccc3c2OC)cc(Cl)c2ccccc12` [TCMDC-137869], the “% Inhibition” value is reported as 105.2%. In the case of `COCCn1c(Sc2ccc(C#N)c([N+](=O)[O-])c2)nnc1-c1ccc(N(C)C)cc1` [TCMDC-135613], the “% Inhibition” value is reported as 43.33%. For `O=C(Nc1ccccc1N1CCOCC1)c1ncoc1-c1ccccc1C(F)(F)F` [TCMDC-123538], the “% Inhibition” value was -21.73%. `CC1(C)N=C(N)N=C(N)N1OCCc1cccc2ccccc12` [TCMDC-131663] was tested, and the “% Inhibition” value was 2.124%. With `O=C1CCCN1CCCNCc1cccc(-c2cccc(-c3nc4ccc(F)cc4[nH]3)c2)c1` [TCMDC-132765] the “% Inhibition” value was -41.49%. With `Nc1ccnc2ccc(NC(=O)CCCCCc3ccccc3)cc12` [TCMDC-139070] the “% Inhibition” value was 2.045%. For `O=C(Nc1ccc(-c2nc3ccccc3[nH]2)cc1)C1CCCN(CC2CC2)C1` (stereo not shown) [TCMDC-124656], the “% Inhibition” value was -0.844%. For `O=C(/C=C/c1ccc(Cl)c(Cl)c1)NCCCCCCN1CCN(C(=O)Nc2ccc(OC(F)F)cc2)CC1` [TCMDC-135834], the “% Inhibition” value was -53.7%. In the case of `Clc1ccc2c(NN=Cc3cccnc3)ccnc2c1` [TCMDC-123968], the “% Inhibition” value is reported as -19.33%. In the case of `O=C(NCc1cccc(C(F)(F)F)c1)c1ccc(-c2nc3cc(F)c(F)cc3[nH]2)cc1` [TCMDC-140461], the “% Inhibition” value is reported as 13.57%. For `CN(C)CCc1coc2ccc(C(=O)Nc3ccc(-c4ccc(O)cc4)cc3)cc12` [TCMDC-132005], the “% Inhibition” value was -54.25%. In the case of `O=[N+]([O-])c1cccc(S(=O)(=O)N2CCN(CC(O)COc3ccc(-c4ccccc4)cc3)CC2)c1` (stereo not shown) [TCMDC-125015], the “% Inhibition” value is reported as -58.05%. `CCCc1cc(Cc2cnc(N)nc2N)cc2c1OC(C)(C)C2` [TCMDC-138049] was tested, and the “% Inhibition” value was -0.08597%. With `CN(C)CCN(C)Cc1ccc(-c2ccc3c(Nc4ccc(Oc5ccccn5)cc4)ccnc3c2)o1` [TCMDC-138426] the “% Inhibition” value was 89.24%. In the case of `CC(C)(CNCc1ccc(Cl)cc1)c1nc(-c2ccc(Cl)c(O)c2)c(-c2ccncc2)[nH]1` [TCMDC-140548], the “% Inhibition” value is reported as -50.17%. `O=C(/C=C/c1ccc(Cl)c(Cl)c1)NCCCCCN1CCC(NC(=O)Nc2ccc(Cl)c(Cl)c2)CC1` [TCMDC-139387] was tested, and the “% Inhibition” value was -30.31%. With `COc1ccc(N2C(N)=NC(N)=NC2(C)C)cc1OC` [TCMDC-124282] the “% Inhibition” value was 18.93%. In the case of `CC(C)(C)c1ccc(-c2ccccc2CNC(=O)c2cccc(O)c2)cc1` [TCMDC-136181], the “% Inhibition” value is reported as 21.07%.
